Compound activity from PubChem BioAssay.
Sampled rows, rich in hits. Any-hit rate of the full collection: about 15%.
Pf growth 48h: Primary qHTS for delayed death inhibitors of the malarial parasite plastid, 48 hour incubation | P. falciparum luciferase growth in erythrocytes, 48 h | Potency, µM (titrated, usually from 28.7 µM), without a hit: top-dose activity change, negative = inhibition, actives largely listed as inhibitors | hit rate 5.9% among 310,000 | AID 504832, 2011; also: potency is read from the fitted curve at half-maximal effect; % is scaled to controls: 0 for no effect and ±100 for the full control effect
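Read-out is firefly luciferase luminescence from an integrated reporter in P. falciparum, so falling signal marks reduced parasite growth. Infected erythrocytes were at 2% hematocrit and 0.1% parasitemia (final) in Albumax-supplemented RPMI 1640.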
SARS PLpro yeast: qHTS of Yeast-based Assay for SARS-CoV PLP | S. cerevisiae expressing SARS-CoV PLpro, growth rescue | Potency, µM (top dose mostly 32.9 µM), for inactives: top-dose activity, positive = growth rescue, actives largely listed as activators | hit rate 0.19% among 330,000; calls by dose curve; also: potency is read from the fitted curve at half-maximal effect; 0% is about no effect; nearly all actives have a fitted effect of over 55% in size
Pf growth 96h: Primary qHTS for delayed death inhibitors of the malarial parasite plastid, 96 hour incubation; P. falciparum luciferase reporter growth, 96 h; Potency, µM (top dose mostly 28.7 µM), inactives show at the top dose activity change, negative = inhibition, most hits filed as inhibitors; hit rate 6.9% among 320,000; also: potency is read from the fitted curve at half-maximal effect; % is scaled to controls: 0 for no effect and ±100 for the full control effect
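Delayed-death screen, second-generation endpoint: infected erythrocytes, 2% hematocrit, 0.05% parasitemia final; 96 hours at 37 C, 5% CO2; luciferase detection reagent; luminescence decrease equals reduced growth.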
Sm TGR inh: qHTS Assay for the Inhibitors of Schistosoma Mansoni Peroxiredoxins; Schistosoma mansoni thioredoxin glutathione reductase (TGR), Q962Y6; purified TGR, DTNB reduction, TNB absorbance 405 nm; Potency, µM (top dose mostly 114 µM), without a hit: top-dose activity change, negative = inhibition, actives largely listed as inhibitors; hit rate 3% among 360,000; AID 485364, 2010; also: potency is read from the fitted curve at half-maximal effect; % is scaled to controls: 0 for no effect and ±100 for the full control effect; nearly all actives have a fitted effect of over 60% in size
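Kinetic colorimetric format: TGR-catalysed, NADPH-driven DTNB reduction monitored via TNB absorbance. Enzyme dispensed at 20 nM; compound exposure 15 min at room temperature before reaction start.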
HCV inhibitor: qHTS Assay for Inhibitors of Hepatitis C Virus (HCV); Huh7.5.1 HCVcc-Cre infection, luciferase reporter, 44 h; Potency, µM (doses to about 41.8 µM), without a hit: at the top dose activity change, negative = inhibition, most hits filed as inhibitors; hit rate 3.4% among 340,000; also: potency is read from the fitted curve at half-maximal effect; % is scaled to controls: 0 for no effect and ±100 for the full control effect
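Cells seeded at 1,000/well and cultured 4 h, then compounds added followed by HCVcc-Cre virus (~0.5 moi). After 44 h further culture, luciferase substrate was added, plates held 15 min at room temperature, and luminescence read for 15 sec.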
HCMV inh: qHTS Assay for inhibitors of the human cytomegalovirus (HCMV); activity change, negative = inhibition, % at 57.5 µM; hit rate 4.5% among 410,000; HFF cells, HCMV-luciferase reporter, 72 h; active compounds read low; in the data active = activity change below about -60%; inconclusive = no clear call, values can overlap the other calls; inactive = above about -39%; also: % is scaled to controls: 0 for no effect and ±100 for the full control effect
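Inhibition of viral replication was scored as loss of reporter luminescence in HFFs infected with HCMV-luciferase (MOI 1 PFU/cell) for 72 h; compounds tested at 2 doses, normalized to buffer and Salinomycin controls.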
* = called active by the depositor; ? = inconclusive; nt = no result given; [ ] = dose if it differs, or a comment. Unless noted, calls follow the shape of the dose curve; as a rule, active = well fitted curve in the direction sought with a large enough effect; inconclusive = small, poorly fitted or top-dose-only effect, or another doubt; inactive = no such curve, though single readings can be large; an effect the other way counts as inactive or inconclusive.

SMILES	Pf growth 48h	SARS PLpro yeast	Pf growth 96h	Sm TGR inh	HCV inhibitor	HCMV inh
Cc1cc(C)n(C(C[N+](=O)[O-])c2ccc(Cl)cc2)n1 (centres undefined)	?	-12%	nt	0%	17%	-105*
CC(C)(C)N(Cc1ccccc1)C(=O)COC(=O)CSc1ccc([N+](=O)[O-])cc1	11%	-1%	37%	3%	-2%	-12
CC(NC(=O)/C(C#N)=C/c1ccc(Cl)c([N+](=O)[O-])c1)c1ccccc1 (centres undefined)	-23%	-99%	3%	?	35µM*	-100*
COc1ccc(Nc2nc(-c3ccccc3O)nc3ccccc23)cc1	?	-7%	?	2%	?	?
COc1ccccc1C(=O)COC(=O)c1cc([N+](=O)[O-])ccc1N1CCOCC1	4.7µM*	-3%	?	1%	?	-12
CCCC(C(=O)Nc1c(C)cccc1C)N1C(=O)C(=O)c2ccccc21 (centres undefined)	nt	nt	nt	nt	nt	-23
CCCN(C(=O)C1CCN(S(=O)(=O)c2c(C)noc2/C=C/c2ccc(C)cc2)CC1)c1ccccc1F	nt	nt	nt	-3%	nt	-4
COc1ccc(NC(=O)CN(C)CC(=O)N(C)C2(C#N)CCC(C)CC2)cc1 (centres undefined)	2%	-5%	5%	2%	-9%	-33
Cc1nc2cc(NC(=O)c3ccc(Br)s3)ccc2s1	212%	-6%	243%	-24%	11µM*	?
CSCCC(C(=O)N1CC2(C)CC1CC(C)(C)C2)N1C(=O)c2ccccc2C1=O (centres undefined)	-22%	3%	13µM*	-28%	3%	34
CCOC(=O)c1sc(NC(=O)c2cccc(S(=O)(=O)N3CCc4ccccc43)c2)c(C#N)c1C	?	-1%	18%	0%	10µM*	-99*
CC(Oc1cccc(Cl)c1)C(=O)N1CCCN(C)CC1 (centres undefined)	26%	-5%	24%	0%	10%	-9
C#C[C@]1(O)CC[C@@H]2[C@H]3CCC4=CCCC[C@@H]4[C@@H]3CC[C@@]21C	-10%[12.8 µM]	nt	-17%[12.8 µM]	nt	nt	nt
COc1ccc(CCNC(=O)CCS(=O)(=O)c2ccc(C)cc2)cc1OC	nt	0%	-18%	-2%	10%	47
Cc1ccc2c(c1)C1CN(C)CCC1N2S(=O)(=O)c1cccc(C(F)(F)F)c1 (centres undefined)	?	1%	?	-2%	-27%	?
COC(=O)C1[C@@H](OC)C(OC(=O)COc2ccc(OC)cc2)C[C@@H]2CN3CCc4c([nH]c5cc(OC)ccc45)[C@H]3C[C@H]12 (some centres undefined)	8.5µM*	nt	6.7µM*	nt	nt	nt
CSc1ccccc1NC(=O)c1noc2c1CCC2	13µM*	-16%	nt	-30%	?	-7
O=C(Nc1nccs1)c1cc(-c2ccccc2)nc2ccccc12	2.6µM*	15%	3.3µM*	1%	?	-32
CC(=O)Nc1nc2cc3c(cc2s1)OCO3	nt	4%	251%	-1%	8%	-5
Cc1ccc(/C=C/C(=O)Nc2cccc(S(=O)(=O)N3CCOCC3)c2)o1	4%	-7%	?	11µM*	-7%	4
CCc1nc(SCc2ccc(OCC(C)C)cc2)n[nH]1	45%	-16%	10µM*	5%	?	?
C=CCNc1oc(-c2ccco2)nc1S(=O)(=O)c1ccccc1	-13%	2%	?	13µM*	-2%	-12
Cc1cc(SCC(=O)Nc2nsc(-c3ccc(C(C)(C)C)cc3)n2)nc2ccccc12	nt	nt	nt	6%	nt	289
CCC(Sc1nc2n[nH]c(C)c2c(=N)n1-c1ccc(C)c(Cl)c1)C(=O)N1CCOCC1 (centres undefined)	13µM*	0%	23%	-1%	?	nt
COc1ccccc1N1CCN(/N=C/C(Cl)=C/c2ccccc2)CC1	208%	-4%	84%	-8%	?	44
SMILES	Pf growth 48h	SARS PLpro yeast	Pf growth 96h	Sm TGR inh	HCV inhibitor	HCMV inh
O=C(CN(C1CCCCC1)C1CCCCC1)N1CCc2ccccc2C1	nt	6%	13µM*	-5%	?	-27
COc1ccc(CNC(=O)C(=O)NCCC2CCCCN2S(=O)(=O)c2ccc(C)cc2)cc1 (centres undefined)	?	-6%	?	1%	?	-24
COc1ccc(S(=O)(=O)N2CCC(C(=O)NCCCc3ccccc3)CC2)cc1	10%	-5%	-4%	0%	?	?
CCOC(=O)CC(=O)CSc1nc2c(c(-c3cccs3)c1C#N)CCC2	13%	17%	12%	0%	?	-33
COCCn1cnc2c1c(=O)n(CC(=O)NC(=O)NC(C)(C)C)c(=O)n2Cc1ccccc1	?	4%	0.26µM*	-10%	3%	-34
C/C(=N/NC(=O)OC(C)(C)C)c1ccco1	92%	-5%	53%	-20%	9%	42
Cc1ccc2nc3c(cc2c1)c(NC(=O)c1ccco1)nn3CC(C)C	?	-1%	?	-15%	?	2
OC(c1cc(F)cc(Cl)c1)c1ncc(-c2ccccc2C(F)(F)F)[nH]1 (centres undefined)	nt	nt	nt	nt	nt	-1
COCCNC(=O)c1cc(-c2ccc(-c3ccccc3)cc2)nc2ccccc12	21%	0%	-5%	0%	10µM*	-77*
CC(C)CCn1c(N2CCN(Cc3ccccc3)CC2)nc2c1c(=O)[nH]c(=O)n2C	?	-6%	?	0%	0%	nt
COc1ccc(NC(=O)c2c(-c3ccccc3Cl)noc2C)c(OC)c1	2.6µM*	-2%	0%	0%	-29%	-34
O=C(Nc1ccccc1)c1ccc2nc(-c3ccco3)c(-c3ccco3)nc2c1	?	0%	nt	3.2µM*	8.9µM*	1
CC(C)N(Cc1nccn1C)C(=O)c1cc(COc2cccc(C(F)(F)F)c2)on1	10%	1%	-14%	2%	?	-18
Cc1cc(Br)cn2c(Cc3cccc(F)c3)c(C3CCCCC3)nc12	nt	nt	nt	nt	nt	-32
O=c1cc(O)c2sc(Nc3ccc(F)c(Cl)c3)nc2[nH]1	?	0%	3.7µM*	-1%	?	-101*
CCC(C)c1ccc(NC(=S)NC2CCN(Cc3ccccc3)CC2)cc1 (centres undefined)	?	1%	?	3%	10µM*	-98*
COc1cccc2c1C(=O)c1c(O)c3c(c(O)c1C2=O)C[C@](O)(C(=O)CO)C[C@@H]3O[C@H]1C[C@H](N)[C@@H](O)[C@H](C)O1	-10%	nt	-10%	nt	nt	nt
